In all, about 53,000 sequences went through this assay and about 3,700 (7%) were called active.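 Rule for the calls: active = gene knockdowns whose robust z-score for IL-1 alpha signal is at least 2 or at most -2, so actives lie on both sides; inactive = the rest.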 Shown is part of a subset that was picked to be rich in actives.

A short description of the assay: Components of the Cytosolic LPS Sensing Pathway: Gene Identification via Genome-wide siRNA Screen.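 Note: robust z of the log signal after scaling to non-targeting control siRNA wells of the plate.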 The settings on record: RAW264.7 macrophages, IL-1a HTRF, actives lie on both sides, screened at 100 nM (by protocol), cells primed 5 h with Pam3CSK4 first. The procedure, abridged:
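Supernatant IL-1a by HTRF from RAW264.7 cells primed with Pam3CSK4 (5 hours) and transfected with LipidA (24 hour) after 48h siRNA knockdown at 100 nM; cell viability checked with CellTiter-Glo.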
(In general: In TR-FRET formats the signal depends on donor and acceptor labels being close together.)
On to GGAUUGCUUUUGAGCAACATT against Ccdc125, for which the z-score is -2.05 (active).
As for CCAUUAUGGGAGGAAGAUUTT against Clvs2, the figure is 0.969 (inactive); as for GGUGAAGACCAUCUUGACCTT against Clcnkb, -1.74 (inactive).
As to GCUCAGAAAUCGGCUCAGATT against Ssbp2, the z-score is -1.66 (inactive).
The value for GGUGUUUUUGUCCAGGUCATT against Kcnk3 was -0.618 (inactive); that for GGGACGUAAAUCAAAUGAATT against P2ry12 was 0.096 (inactive).
Turning to GCGAGAAUUCUCUUCCAAUTT against Gsx2, the z-score is 2.33 (active).
As for GGAUAUACAAAGGAACGCATT against Wdr20rt, the z-score was -0.862 (inactive).
As for UGAAGCUGUCCCGGACUAATT against Shf, the figure is 0.731 (inactive).
As for CCAUAUCUCAUGAGGAAGGTT against Olfr1368, the figure is 1.53 (inactive); as for GGAAACUGGUGCUACAUUATT against Usp10, 0.747 (inactive).
For the sequence GCCCAAGCUUUUAUCAAGATT against Frmd4b, the z-score was 1.48 (inactive).
For GGGCAAGAAAGGUGUUUUGTT against Prdx5, the z-score is 0.432 (inactive).
Turning to GGAAGUAGCUUAUUGUUCUTT against Polr2b, the z-score was -2.69 (active).
Consider CCUAUAGCAAUGGCAGCAGTT against Pkn1, for which the z-score is -1.66 (inactive).
For GGUGUUGUCAGAAGUUUAATT against Slc22a13b, the z-score was 1.8 (inactive).
The value for GGACGUGCUCAAGUUCAUCTT against Ift172 was 0.519 (inactive); that for GGCACUUCACAGACUUAGUTT against Selp was -0.682 (inactive); that for GCGAUACCGUGCCAUGUUUTT against Dohh was -1.21 (inactive).
As to CGCAAAGUGGACAAACGUATT against Kcne3, the z-score is 0.0218 (inactive).
As for CGGUAUAGUAGAUACUUAATT against Picalm, the figure is 2.01 (active); as for GGAGCUAGAACUCAAUGAATT against Lingo1, 0.65 (inactive); as for GGUAAGGACUAUUUGAAUUTT against Lpar1, -0.429 (inactive).
The value for GGGAUGAAGUGUUCCAUCCTT against Ccdc187 was 2.88 (active).
On to GGCCGAAGAAUUCAUCUUUTT against Pomgnt2, for which the z-score was -0.339 (inactive).
As for AACGUAAUUAGCGUGAAUUTT against Cyp2j11, the figure is 0.337 (inactive); as for GGCAUCUGAGCUGAGGAUUTT against Gem, -0.295 (inactive).
Take GCGUCUCAUAGAGUUGGUGTT against Mblac2: the z-score is 0.0617 (inactive).
Take GGUUGACUGAAUGAUGGAATT against Tcl1b3: the z-score was -0.724 (inactive).
The value for GCUUUCUUUUGCACUUGAATT against Ctc1 was -1.1 (inactive).
For GGCUUUGGAAUGAGAGCUUTT against Dynlrb1, the z-score was -2.07 (active).
As for AACUUUCUCAUUCUUACUGTT against Olfr961, the figure is -1.22 (inactive); as for “CCAAGACUCUUUAUUCAACTT against Rasip1”, 0.774 (inactive); as for CCUUGUAGUAAUAGGGAUGTT against Olfr116, 0.681 (inactive).
Turning to CCCAAGAAUUGGAUUCCAGTT against Lta, the z-score was -0.528 (inactive).
As for GGAUCAUGCAAACCAAAGCTT against 4930522H14Rik, the figure is 0.193 (inactive); as for GCAGAAAAACAUCCACGACTT against Spn, -2.01 (active); as for GGCAACAAUGGUUGUCUUGTT against Ctsr, 0.515 (inactive).
As for GGGAGAUGAGUUUUCUGAUTT against Cyp2c70, the figure is 1.15 (inactive); as for CCAGCAGCCUUCUAACUAUTT against Hnrnpa2b1, 2.14 (active); as for GGUUUCAGAGCUAAACCCUTT against Larp4b, 0.235 (inactive).
GGAUAUCACAUAGCAUCGGTT against 1700025G04Rik: the z-score is -0.742 (inactive).
As for GGCCAAGAGAAUCUAAAGATT against Strn4, the z-score is -0.338 (inactive).
The value for “GGAAUGAAGUCUGUCUUCGTT against Zdhhc7” was 0.648 (inactive); that for GCCUUGUCUAUAGGACUGUTT against Grm6 was -0.00801 (inactive); that for GGCAGAACGGAAUAAAAUGTT against Stag2 was -3.03 (active).
For CCCUGUGAAAGUGUCAUAUTT against Pigq, the z-score is 1.28 (inactive).
The value for GGGAAUUUACCAAGUACCCTT against Nedd9 was 1.53 (inactive); that for GGUCGUAAGACAGUUGUCCTT against 4932438H23Rik was -0.715 (inactive).
As for GCUAUGUGUACAGCUGCUGTT against Vmn1r62, the figure is 0.21 (inactive); as for GGAUGCAGAGACCUAUUUCTT against Cacng5, -0.158 (inactive).
The value for GGAUGAUUCAUUCAGUGAUTT against Adcy9 was 0.918 (inactive); that for GCUCUACCGUUAAGUUAUUTT against Eif4e2 was 0.499 (inactive).
For GGAUCAGGAAGUAAACUUCTT against S100a6, the z-score was 2.57 (active).
The value for CGGAAUGUAGGACACGAAUTT against Ltb was -0.267 (inactive).
As for GGAAUCUAUGAACAUGUUUTT against Pcdh12, the figure is -0.433 (inactive).
For GCCUUUAUAGGAUUUCAAATT against Ppp2r5e, the z-score is 0.678 (inactive).
As to GGACACUUUCCAAUGGUGATT against Npsr1, the z-score was 1.25 (inactive).
In the case of GGGACCAGAACAAAUACAATT against Klc3, the z-score is 4.06 (active).
As for CCGUGAAUUUGGAUGAUGGTT against T2, the figure is -1.98 (inactive); as for GGAGCUUUCUCAAGAUUCATT against Arid1a, 0.263 (inactive).
Take GGCUUAUGUGAUUUUGAUUTT against Gpr63: the z-score was -0.628 (inactive).
As for CCUCAUCGAUGCACUACCCTT against Lrfn4, the figure is -0.338 (inactive); as for GGGAAGAGAGACGAAAAAATT against Nufip1, 1.13 (inactive).
On to GGAAGUAUGUGUUUCUCAGTT against Prr9, for which the z-score was -2.41 (active).
Take GGGCCUCCUUCUCAUCAUUTT against Scarf2: the z-score is 0.9 (inactive).
With GGAUCGAACUGCCAUUGCUTT against A930104D05Rik, the z-score is -0.201 (inactive).
As to GGAUAAAGCAUCAGACAAATT against Hmgn1, the z-score is -0.202 (inactive).
The value for GGUACUUUUACUCCCGAAGTT against Lgals3bp was -2.05 (active).
